Shown are actives, neighbours in structure and some others; about 5.9% of the full set was active somewhere.
KB-V1 MDR tox: kills drug-selected multidrug resistant KB-V1 cells. KB-V1 MDR cells viability, CellTiter-Glo, 72 h. Potency, µM (series often up to 46.1 µM), actives largely listed as cytotoxic. hit rate 3.4% among 400,000. AID 1347076; further: on the % scale 0 is the no-effect control and ±100 the full control effect; nearly all actives have a fitted effect of over 60% in size
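Cytotoxicity via CellTiter-Glo luminescence after 72 h compound exposure at 37 degrees C. Cells: drug-selected KB-V1 line, DMEM phenol-red free plus 10% FBS. Compounds tested at multiple concentrations; normalized data fitted to concentration-effect curves.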
TGFb SMAD3 inh: inhibitors of TGF-b signaling; HepG2 CAGA-GFP TGF-b/SMAD3 reporter, GFP fluorescence, 18 h; TGF-beta stimulated, 500 pg/mL final; Potency, µM (series often up to 46.1 µM), inactives show at the highest dose activity, negative = inhibition, hits mostly inhibitors; hit rate 1.2% among 410,000; further: on the % scale 0 is the no-effect control and ±100 the full control effect; nearly all actives have a fitted effect of over 65% in size
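Smad-responsive CAGA-GFP expression was quantified in HEPG2 cells exposed to compounds and 500 pg/mL final TGF-beta for 18 h at 37 degrees C; unstimulated wells defined full inhibition.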
ATXN2 expr inh: ATXN2 expression inhibition; hit rate 0.72% among 360,000; Potency, µM (highest dose often 57 µM), inactives show at the top dose activity change, negative = inhibition, usual class: inhibitors; HEK-293 ATXN2-luciferase reporter, luminescence, 24 h; further: on the % scale 0 is the no-effect control and ±100 the full control effect; nearly all actives have a fitted effect of over 55% in size
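ATXN2-luciferase reporter cells (luciferase flanked by upstream and downstream ATXN2 gene portions) were treated 24 h at 37 °C with compounds at up to 57 uM. SteadyGlo luminescence gave expression; GF-AFC fluorescence gave viability.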
KB-3-1 tox: KB-3-1 parental cell cytotoxicity. KB-3-1 viability, CellTiter-Glo ATP luminescence, 72 h. Potency, µM (top dose mostly 46.1 µM), hits mostly cytotoxic. hit rate 1.4% among 400,000. AID 1347075; further: on the % scale 0 is the no-effect control and ±100 the full control effect; nearly all actives have a fitted effect of over 60% in size
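KB-3-1 parental drug-naive adenocarcinoma cells in DMEM/10% FBS, incubated 72 h at 37 C with pin-transferred compounds across a concentration series. Viability by CellTiter-Glo luminescence; concentration-response curves fitted after normalization.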
HepG2 tox: HepG2 cytotoxicity, counter-screen for TGF-b inhibitors; HepG2 CAGA-GFP viability, ATP luminescence, 18 h; hit rate 0.76% among 410,000; AID 588856; Potency, µM (series often up to 46.1 µM), inactives show at the highest dose activity change, negative = cytotoxicity, actives largely listed as cytotoxic
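CellTiter-Glo luminescence gave cytotoxicity after 18 hours at 37 degrees C. The cells were HepG2 CAGA-GFP in 1% FBS DMEM, stimulated with 500 pg/mL TGF-beta after compound addition. %Activity was normalised to no-cell wells (complete cell-killing) and DMSO (no toxicity), and curves were fitted and classified.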
S2 tox: viability counter-screen for ATXN expression inhibitors; hit rate 0.49% among 400,000; S2 cells (HEK-293 line with an ATXN2-luciferase reporter) viability, CellTiter-Fluor protease fluorescence, 24 h; Potency, µM (series often up to 56.7 µM), actives largely listed as cytotoxic; further: nearly all actives have a fitted effect of over 40% in size
Starred values were filed as active, the others as inactive; i = inactive; ? = inconclusive; · = no result shown; ! = not active in a repeat. The call rests on the fitted dose curve; in most records, active means well fitted curve in the direction sought with a large enough effect; inconclusive means small, poorly fitted or top-dose-only effect, or another doubt; inactive means no such curve, though single readings can be large; an effect the other way counts as inactive or inconclusive. Potency means the concentration at half of the fitted maximal effect.

SMILES | KB-V1 MDR tox | TGFb SMAD3 inh | ATXN2 expr inh | KB-3-1 tox | HepG2 tox | S2 tox
CSc1ccccc1NC(=O)CN(C)C(=O)c1c(C)nn(Cc2ccccc2)c1C | 21µM* | 0% | 3% | i | 11% | i
Cc1cccc(Cc2c(C)nc3nc(SCC(=O)NCc4ccccc4)nn3c2C)c1 | i | ? | -23% | 15µM* | -10% | ?
O=[N+]([O-])c1ccc(C=Nc2cccc3ccccc23)s1 | ? | 16µM* | -10% | ? | 25µM* | ?
CSc1ccc(CNC(=O)Cc2ccc(NC(=O)C3=C(C)OCCS3)cc2)cc1 | ? | -16% | · | 5.8µM* | -4% | i
CCc1nnc(NS(=O)(=O)c2ccc(N=Cc3c(C)[nH]n(-c4ccc(C)c(C)c4)c3=O)cc2)s1 | ? | 8% | 12% | ? | 7.1µM* | i
Cc1ncc(CO)c(/C=N/Nc2ccc(C(F)(F)F)cn2)c1O | i | 0% | 6.3µM* | ? | -16% | i
COc1cc(NS(=O)(=O)c2ccc3c(c2)oc(=O)n3C)cc(OC)c1OC | ? | -7% | ? | 7.3µM* | -11% | ?
CCCCNC(=S)Nc1cccc(S(=O)(=O)NC2=NCCC2)c1 | i | -8% | 3% | i | 3.5µM* | i
CC(C)(C)c1ccc(C(=O)CCCSC2=C(C#N)C(c3ccco3)C3=C(CCCC3=O)N2)cc1 (centres undefined) | 10µM* | -22% | -23% | ? | -6% | ?
CN(CC(=O)NCc1cccs1)S(=O)(=O)c1cccc2nsnc12 | 21µM* | 4% | 4% | i | 1% | i
Cc1ccccc1OCC(O)Cn1c(SC(C)C)nc2c1c(=O)[nH]c(=O)n2C (centres undefined) | ? | -18% | -12% | i | -30% | i
C[C@@H]1CN(Cc2ccc3c(c2)CN(Cc2cccc4c2OCO4)CCO3)C[C@H](C)O1 | · | · | · | · | · | i
Cn1c2ccccc2c2nnc(SCCOc3ccccc3)nc21 | i | -23% | · | ? | -36% | ·
O=C(Cn1nc(C(F)(F)F)c2c1CCCC2)Nc1cccc(Cl)c1 | i | 11µM* | ? | ? | -71% | ?
CCCCCCCCN1[C@@H](CC(=O)O)c2cc(C(F)(F)F)ccc2S1(=O)=O | i | 11µM* | -12% | i | -39% | i
CC1CCCCN1C(=O)CSc1nnc(-c2ccccc2O)o1 (centres undefined) | ? | -8% | 77% | 13µM* | -5% | i
COc1ccc(Cl)cc1NC(=O)CC(=O)Nc1cc(Cl)ccc1OC | i | -25% | -23% | i | -25% | i
CCCCCCCNC(=O)C1(CC2CC(c3ccc(Cl)cc3)=NO2)CCNCC1 (centres undefined) | i | ? | 28µM* | ? | 18µM* | ·
Cc1ccc(NC(=O)Cn2cccc2)cc1C | i | 1% | 3% | i | 8% | i
Cc1ccccc1Cn1cc(NC(=O)c2noc3c2CC(C(C)(C)C)CC3)cn1 (centres undefined) | 18µM* | -26% | -26% | i | -33% | i
Cc1ccc2cn[nH]c2c1NC(=S)NC(=O)c1ccccc1 | 21µM* | ? | 0% | i | -16% | i
Nc1nc(Nc2ccccc2F)sc1C(=O)c1ccccc1 | i | ? | -9% | 10µM* | -30% | ?
COc1ccc(CNC(=O)Cc2ccc(NC(=O)N3CCCCc4ccccc43)cc2)cc1 | ? | 10% | 2% | ? | 1% | i
CCOc1ccc(NC(=O)c2cnc(N3CCCC3)nc2C)cc1 | i | 1% | -3% | i | 5% | ?
Cc1c(CCC(=O)NCCc2ccc(Cl)cc2)c(=O)oc2c(C)c(O)ccc12 | i | 2% | -14% | i | -2% | i
SMILES | KB-V1 MDR tox | TGFb SMAD3 inh | ATXN2 expr inh | KB-3-1 tox | HepG2 tox | S2 tox
CC(=O)C1=C(O)C(=O)N(c2ccc(Br)cn2)C1c1ccc(Br)cc1 (centres undefined) | ? | 3% | · | 3.7µM* | -19% | i
CN(C)CCCNC(=O)c1ccccn1 | i | -9% | -1% | i | 1% | i
Cc1cc(NS(=O)(=O)c2ccccc2)cc(Cl)c1O | 16µM* | -3% | 5% | i | -46% | i
Cc1ccc(NC(=O)c2ccc(-n3cccn3)c([N+](=O)[O-])c2)cc1 | 23µM* | -19% | -8% | i | -6% | i
Cc1ccc(NC(=O)C2(C)CCN2C(=O)c2ccccc2CCc2ccccc2)cc1C (centres undefined) | ? | 2% | -33% | ? | -23% | i
CCNC(=O)c1ccc(CSc2nc3ccccc3s2)cc1 | i | -13% | -6% | i | -21% | i
CC(C)c1c(C(=O)N/N=C/c2ccccc2OCc2c(F)cccc2Cl)nnn1-c1nonc1N | 16µM* | -23% | -12% | i | 9% | i
Cc1nc2ccccc2nc1CN1CCOc2ccc(CN3CCc4sccc4C3)cc2C1 | · | · | · | · | · | i
CN1CCN(C2Cc3cc(Cl)ccc3Sc3cc(F)ccc32)CC1 (centres undefined) | 18µM* | ? | ? | 18µM* | -99% | ?
CCc1ccc(Nc2nnc(SCC(=O)N(C)CC(=O)Nc3ccccc3CC)s2)cc1 | ? | -25% | 14% | i | -30% | ?
COc1ccc2[nH]cc(C(=O)CCl)c2c1 | ? | ? | ? | 12µM* | -107% | 16µM*
Cc1cnc(-n2ncc(C(=O)N(C)CC3COCCO3)c2C2CC2)nc1-c1cccs1 (centres undefined) | · | · | · | · | · | i
O=C(Nc1ccc(F)cc1F)c1ccc(CN2CC(=O)N3CCCCC3C2=O)cc1 (centres undefined) | i | -17% | -10% | i | -1% | i
CCN(CC)S(=O)(=O)c1ccc2c(c1)c(=O)c(C(=O)N1CCN(c3cc(Cl)ccc3C)CC1)cn2C | i | 0% | 4% | i | -5% | i

Screening results from PubChem.
